# Source: ChEMBL document CHEMBL3988442, “University of Dundee, Small-Polar-MMV Screening Library” (2021)
# Out of some 53,000 compounds screened, about 900 (1.7%) showed an effect of 50% or more. The list comes from a sample in which strong results are over-represented; it also holds similar structures and randomly drawn compounds.
# System: Mycobacterium tuberculosis
# Assay: Cornell - Phenotypic assay to identify agents that inhibit growth of Mycobacterium tuberculosis
# Type: functional
# Set-up: scale not given: direction of the effect not stated beside the values
# Details: 10 mM as filed; unlikely as a test dose
row,SMILES,Percent Effect [%]
1,CNCc1cc(F)ccc1Oc1ccc(Cl)cc1,-16.87
2,CC(CO)NC(=O)c1ccc(NCc2ccc(F)c(F)c2)cc1 (stereo unspecified),4.78
3,CC(C)COC(=O)N1CCCN(C(C)c2nc(C(C)C)no2)CC1 (stereo unspecified),10.17
4,Cc1ccc(-c2nnc(C(C)NCCn3cc(C)cn3)o2)cc1 (stereo unspecified),-4.1
5,CSCc1ccc(N2CCN(c3ccc(Cl)cn3)CC2)nc1,-11.59
6,COc1ccc(C(=O)N2CCOC(Cc3cccc(C(F)(F)F)c3)C2)o1 (stereo unspecified),107.3
7,Cc1noc(NC(=O)c2ccc(C#N)cc2)n1,13.91
8,CC(=O)N[C@H]1CN(S(=O)(=O)N(C)Cc2ccccc2)C[C@@H]1C1CC1,14.84
9,CC(C)c1nc(C2CCCN2CCCc2nc3ccccc3o2)no1 (stereo unspecified),73.44
10,COc1ccc(CN2CCC(CO)(Cc3ccc(Cl)cc3)CC2)c(O)c1,23.78
11,Br.COc1ccc(C(=O)CN(C2=NCCCCC2)c2ccccc2)cc1,15.77
12,O=C(O)C(F)(F)F.O=C(O)C(F)(F)F.c1cncc(OC[C@@]23CCC[C@@H]2CN(CC2CCOCC2)C3)c1,-8.459
13,Cc1cnn(CC2CCCN2CC(=O)Nc2cc(C(C)(C)C)no2)c1 (stereo unspecified),16.98
14,COC(=O)[C@H](C)NC(=O)c1cc(-c2cccc(Cl)c2)no1,105.7
15,O=C(NCCc1ccccn1)c1[nH]nc2c1CCCC2,20.26
16,Cc1cc(CN(C)Cc2csc(-c3ccc(C(C)C)cc3)n2)no1,47.23
17,O=S(=O)(NCCNc1ccc(-n2cccc2)nn1)c1cccs1,107.8
18,Cn1cc(C2CCCN2C(=O)c2cn(-c3ccccc3)nn2)cn1 (stereo unspecified),-26.03
19,COCCN(C)C[C@H]1C[C@H](CO)CN(C(=O)c2ccn(C)c(=O)c2)C1,18.02
20,COc1cc(C(=O)N(CCC#N)Cc2ccccn2)ccc1C,2.226
21,Cc1cc(O)cc(=O)n1CCCC(=O)Nc1n[nH]c2cc(Br)ccc12,104.6
22,COc1ccc2c(ccn2CC(=O)N2CCCC2Cn2cccn2)c1 (stereo unspecified),24.26

row,SMILES,Percent Effect [%]
1,Cc1noc(CN(Cc2ccc3c(c2)OCO3)C2CCCC2)n1,4.979
2,CN(C)c1nccc(C2CN(c3cnccn3)CCO2)n1 (stereo unspecified),-32.07
3,COCCN(Cc1ccco1)Cc1nc(-c2ccsc2)no1,-23.17
4,CC(C)c1cc(CN(C)C(=O)CN2CCNC2=O)no1,-1.518
5,Cn1ccc(C(=O)Nc2nccn2Cc2ccccc2Cl)cc1=O,51.57
6,Cc1ccccc1CC1(C(=O)O)CCCN(c2ncnc3[nH]ccc23)C1 (stereo unspecified),8.891
7,CCc1ccccc1-c1cc(C)nc(N)n1,13.97
8,O=C(COc1ccc2c(c1)CCC2)N1CCCC(n2cccn2)C1 (stereo unspecified),-23.81
9,Cc1cc(C(C)(O)CNC(=O)c2ccc(Br)o2)c(C)o1 (stereo unspecified),53.63
10,Cc1cc(NC(=O)C2CCN(c3ncccc3C#N)CC2)no1,-28.06
11,O=C(O)C(F)(F)F.O=C(c1ncccn1)N1C[C@H]2CCC[C@@]2(COc2ccccn2)C1,-0.9925
12,O=C(NCC1CC1)Nc1cnc2cc(Cl)ccc2c1O,-6.744
13,COc1ccc(C(C)NCCc2ccc(NC(C)=O)cc2)cc1F (stereo unspecified),-10.02
14,COc1coc(C(=O)Nc2nc(-c3cccnc3)cs2)cc1=O,11.19
15,Cn1ncc2c(NCCC34CCCN3CCC4)nc(C3CCCC3)nc21,10.87
16,CC(C)N(C(=O)Cn1nc2n(c1=O)CCCCC2)C1CCC1,0.8005
17,CC(=O)Cn1nc(-c2ccccc2F)ccc1=O,6.771
18,Cc1nc(CN2CCCN(Cc3nc4c(F)cccc4[nH]3)CC2)no1,-62.54
19,CNc1nc2c(s1)C(c1ccccc1Cl)CC(=O)N2 (stereo unspecified),45.9
20,COCc1nc(C(=O)N2CCCC2c2noc(C)n2)cs1 (stereo unspecified),-28.82
21,COc1cccc(CN2CCCCCC2c2cccc(C)c2)c1O (stereo unspecified),84.28
22,CN1N=C(C(=O)N2CCCCC2)S(=O)(=O)c2ccccc21,-10.66

row,SMILES,Percent Effect [%]
1,COc1ccc(N2CCN(C(=O)Cn3nc(C)c(Cl)c3C)CC2)cc1,54.85
2,Cc1cccc(CN2CCC3(CCN(c4ccccn4)C3)C2=O)c1.O=C(O)C(F)(F)F (stereo unspecified),27.3
3,CSc1nnc(N(CCC#N)CCC#N)s1,7.045
4,COCCNC(=O)CCc1c(C)nn(-c2nc(C)c(C)c(=O)[nH]2)c1C,25.57
5,CSc1ncccc1C(=O)NCC(c1ccco1)N(C)C (stereo unspecified),23
6,CCC(=O)N1CCC(c2nc(N3CCCC3)ncc2S(C)(=O)=O)CC1,-19.63
7,Fc1cccc(CN2CCC[C@H](Cn3nnc(-c4ccccn4)n3)C2)c1,14.75
8,COc1ccc2c(c1)C(=O)N(C)C1(CCN(CC3CC3)CC1)N2,-6.53
9,Fc1cnc(N2CC3(CCN(Cc4ccsc4)C3)C2)nc1.O=C(O)C(F)(F)F,30.35
10,CCc1c(C)nc(-n2nc(C3CC3)cc2NC(C)=O)[nH]c1=O,9.536
11,CC(C)C[C@H](N)COc1cccc(F)c1Oc1cccc(Cl)c1,106.7
12,COc1ccc(OCc2cc(C(=O)N3CCC(O)CC3)n[nH]2)c(Cl)c1,6.579
13,CN(C)C(=O)C1CN(Cc2ccc(C#N)cc2)c2ccccc2O1 (stereo unspecified),104.5
14,Cc1ccc(-c2nnc(CN3CC(n4cc(C)cn4)C3)o2)cc1,82.45
15,COc1cccc(CCC(=O)Nc2c(C)nn(C)c2C)c1OC,-11.78
16,N#Cc1nc(COc2ccc3c(c2)OCO3)oc1NC1CCCCC1,58.43
17,Cc1nc(N)sc1C(=O)N1Cc2ccccc2OC2(CCOCC2)C1,-56.78
18,COc1cc2nc(NCc3scnc3C)nc(N)c2cc1OC,13.16
19,Cn1nc(Cl)cc1C(=O)N1CCC(C(=O)c2nc3ccccc3s2)CC1,-10.64
20,O=C(Cn1cc(Cl)cn1)NCCN1CCC(O)(c2ccc(F)cc2)CC1,36.23
21,Cc1c(C(=O)NC2CCCOC2)nnn1-c1ccccc1 (stereo unspecified),-4.644
22,OCC1CN(Cc2nc(C(F)(F)F)cs2)c2ccccc2O1 (stereo unspecified),105.7
